FAS TE block: FAS thioesterase domain inhibitors, primary screen, biochemical, fluorescence intensity, uHTS | Fatty acid synthase (Homo sapiens), P49327 | AID 602261, 2012 | recombinant FAS-TE, OMFH fluorogenic substrate, fluorescence endpoint | inhibition, % at 15 µM | 360,000 compounds, 0.67% hits;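 active = compounds whose normalised, plate-corrected inhibition of enzyme fluorescence in the single-dose primary screen is 50% or more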;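 note: 0% = DMSO with enzyme and 100% = substrate without enzyme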
ADAM10 inh: human ADAM10 inhibitors, primary screen, biochemical, QFRET, HTS. Disintegrin and metalloproteinase domain-containing protein 10 (Homo sapiens), O14672. recombinant ADAM10, EDANS/DABCYL FRET peptide cleavage, 3 h. inhibition, % at 7 µM. 370,000 compounds, 0.62% hits. AID 720582, 2013;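 active = inhibition above a per-campaign cutoff equal to the mean of compounds falling between control-based bounds plus 3 SD, cut at about 20% in these data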;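 note: 0% = DMSO wells while the 100% control is not disclosed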
NR3A LBD binder: binders of NR3A ligand-binding domain, primary screen, biophysical, differential scanning fluorimetry, uHTS | 340,000 compounds, 2.5% hits | NR3A LBD differential scanning fluorimetry, Tm shift; 0% = protein alone, 100% = glycine-bound protein | AID 1259313, 2017 | Tm shift relative to glycine control, % at 25 µM;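 active = melting temperature shift of at least 10% of the positive control shift, at one fixed dose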
proKLK7 act: proKLK7 zymogen activators, primary screen, biochemical, fluorescence intensity; 370,000 compounds, 0.9% hits; activation, % at 7 µM; Kallikrein-7 (Homo sapiens), P49862; purified proKLK7, EDANS-DABCYL substrate fluorescence; 100% is mature enzyme control, 0% vehicle;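 active = activation above the mean of all tested compounds plus 3 SD, computed per campaign excluding outliers beyond control limits, cut at about 13% in these data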
Target sequence (P49862 whole entry, looked up): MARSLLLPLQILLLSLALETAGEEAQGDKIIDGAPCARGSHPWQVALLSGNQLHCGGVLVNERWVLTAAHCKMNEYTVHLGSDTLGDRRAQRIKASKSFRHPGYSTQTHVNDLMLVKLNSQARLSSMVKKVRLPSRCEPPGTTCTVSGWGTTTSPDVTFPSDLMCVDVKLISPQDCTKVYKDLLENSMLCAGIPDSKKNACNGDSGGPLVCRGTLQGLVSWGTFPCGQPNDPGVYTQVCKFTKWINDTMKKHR
ADAM17 inh: ADAM17 inhibitors, primary screen, biochemical, QFRET; Disintegrin and metalloproteinase domain-containing protein 17 (Homo sapiens), P78536; recombinant ADAM17, EDANS/DABCYL FRET peptide cleavage; inhibition, % at 6.95 µM; 370,000 compounds, 0.83% hits; AID 720648, 2013;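 active = inhibition above the mean of compounds lying between control limits plus 3 SD, set per campaign, cut at about 8.5% in these data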;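 note: 0% = DMSO-only wells as the low control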
ADAM10 confirm: human ADAM10 inhibitors, confirmation, biochemical, QFRET, triplicate; shares compounds with ADAM10 inh; ADAM10 QFRET peptide cleavage, EDANS fluorescence; inhibition, % at 6.95 µM; 2,100 compounds, 1% hits; AID 743208, 2013;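 active = inhibition above about 20% chosen separately for each screening run, limit read from the data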;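 note: 0% = DMSO wells and 100% = marimastat wells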
ADAM17 ctr: ADAM17 inhibitors, counter-screen for ADAM10 exosite inhibitor project, biochemical, QFRET, high throughput; shares compounds with ADAM10 inh; ADAM17 QFRET peptide cleavage, EDANS fluorescence; 2,100 compounds, 0.5% hits; inhibition, % at 6.95 µM;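 active = mean triplicate inhibition above the solvent-only control wells' mean plus 3 SD, cut at about 12% in these data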;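 note: 0% = DMSO wells and 100% = marimastat wells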
ADAM10 ctr: ADAM10 inhibitors, counter-screen for ADAM17 exosite inhibitor project, biochemical, FRET, human ADAM10. shares compounds with ADAM17 inh. recombinant ADAM10, EDANS/DABCYL FRET peptide cleavage, 3 h. inhibition, % at 6.95 µM. 2,900 compounds, 47% hits. AID 743256, 2014;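 active = mean inhibition over the triplicate runs exceeds the activity threshold set in the earlier primary screen, cut at about 20% in these data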;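 note: 0% = DMSO wells and 100% = marimastat wells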
ADAM17 confirm: ADAM17 inhibitors, hit retest, confirmation, biochemical, QFRET peptide cleavage | shares compounds with ADAM17 inh | recombinant ADAM17, EDANS/DABCYL QFRET peptide cleavage | inhibition, % at 6.95 µM | 2,900 compounds, 65% hits | AID 743257, 2014;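 active = mean inhibition across replicates above the hit cutoff set in the primary screen, cut at about 8.5% in these data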;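 note: 0% = DMSO wells and 100% = marimastat wells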
Starred values were filed as active, the others as inactive; . = no result shown. Only some compounds are listed: those with a hit (about 4.6% of all), similar ones and a draw of the others.

SMILES | FAS TE block | ADAM10 inh | NR3A LBD binder | proKLK7 act | ADAM17 inh | ADAM10 confirm | ADAM17 ctr | ADAM10 ctr | ADAM17 confirm
COC(=O)[C@]12C[C@H](CC(=O)N3CCSCC3)C(=O)N(Cc3cccc4ccccc34)C1=C[C@H](C1CCCC1)O[C@@H]2C | . | 19 | . | 1 | 7 | . | . | . | .
Cc1ccc(S(=O)(=O)Nc2ccc3ccccc3c2)cc1 | 28 | 24* | -5 | 0 | 17* | 7 | 2 | 13 | 8
N#CCCn1nc(-c2ccc([N+](=O)[O-])cc2)cc1Nc1ccccc1NC(=O)C(F)(F)F | 5 | 36* | -4 | 0 | 20* | 0 | 0 | 16 | 9.5*
Cc1ccc(CN2CCCCC(NC(=O)Nc3ccccc3F)C2=O)cc1 (stereo not given) | . | -2 | . | 0 | -1 | . | . | . | .
CC(C)(C)NC(=O)C(c1ccc(-c2ccccc2)cc1)N(C[C@H]1CC[C@@H]([C@@H]2CC[C@H](CO)O2)O1)C(=O)c1ccc2ccccc2c1 (stereo not given in full) | 16 | 21* | 2 | 0 | 10* | 3 | 1 | 16 | 10*
CCOC(=O)c1c(C)[nH]c(C)c1C(=O)COC(=O)c1cccc(C)c1O | 18 | 20* | -10 | 1 | 9.3* | 6 | 1 | 7 | 8
COC(=O)[C@]12C[C@H](CC(=O)NCc3ccc(OC)c(OC)c3)C(=O)N(Cc3ccc4c(c3)OCO4)C1=C[C@H](COCc1ccccc1)O[C@@H]2C | . | 4 | . | 1 | -2 | . | . | . | .
CCCc1c(C(=O)N/N=C/c2ccc(C)s2)nnn1-c1nonc1N | -7 | -3 | 6 | 0 | 1 | . | . | . | .
COC(=O)[C@]12C[C@H](CC(=O)NCc3cccc4ccccc34)C(=O)N(Cc3ccco3)C1=C[C@H](C1CCCC1)O[C@@H]2C | . | 22* | . | 0 | 14* | 9 | 4 | 34* | 17*
CCOC(=O)[C@@]12CCC3=C1N(CCC3)C(=O)[C@H](CC(=O)NCC13CC4CC(CC(C4)C1)C3)C2 | . | 2 | . | 0 | -5 | . | . | . | .
COC(=O)c1cc(NC(=O)CN(c2cccc(OC)c2)S(=O)(=O)c2ccccc2)ccc1Cl | 42 | 24* | -7 | 0 | 12* | 6 | 4 | 34* | 17*
Cc1ccc(S(=O)(=O)N(C)c2ccc(OCC(=O)Nc3nc4ccccc4s3)cc2)cc1 | 20 | 29* | -6 | 0 | 18* | 10 | 3 | 23* | 16*
Cc1cc(S(=O)(=O)Nc2ccc(C(=O)N3CC(C)OC(C)C3)cc2)ccc1F (stereo not given) | -6 | 5 | 0 | 0 | 0 | . | . | . | .
O=C(NCc1ccc(Cl)c(Cl)c1)c1cc(C2CCCCN2C(=O)CCc2ccccc2)on1 (stereo not given) | 21 | 25* | . | 1 | 9.2* | 5 | 1 | 18 | 10*
Cn1cc(C(=O)N/N=C/C2=C(N3CCOCC3)C(=C\c3ccccc3)/CC2)ccc1=O | -4 | -17 | -2 | -1 | -8 | . | . | . | .
COc1ccccc1C1CC(c2ccc(Br)cc2)=NN1C(=O)c1cccnc1 (stereo not given) | 26 | 17 | -4 | 1 | 9.7* | . | . | 9 | 8
CC(=O)N1CCN(S(=O)(=O)c2ccc3c(c2)oc(=O)n3C)CC1 | . | -2 | . | 0 | 0 | . | . | . | .

Screening results as filed in PubChem BioAssay.
